Activity calls are given as the source filed them.

The values that follow come from PubChem BioAssay.

Assay [1] is described as follows: optical density shifts of acrAB sulA E. coli – strain DRC41, OD650, 48 h, E. coli filamentation inducer project, primary screen (AID 1152).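 Further: E. coli MC1000 strain DRC41 lacking acrAB efflux pump and sulA.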 The settings on record: higher = more signal, called active from +8 up or from −8 down.
The nature of assay [2]: probe aLefty1 binding on compound microarray – biochemical, small-molecule microarray, 635/667 nm fluorescence, primary screen (AID 1153).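 Further: score merges spot fluorescence with signal-to-noise ratio from the scanned slide images.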 The settings on record: higher = more signal.
Assay [3] is described as follows: plasmodial surface anion channel blockers, osmotic lysis – cell-based, P. falciparum Indochina, OD700, 1 h, primary screen (AID 1154). The note with it: P. falciparum Indochina infected RBC osmotic lysis, higher = more signal, called active from +8 up or from −8 down.
A short description of assay [4]: plasmodial surface anion channel blockers, osmotic lysis – cell-based, P. falciparum Indochina, OD700, 2 h, primary screen (AID 1155).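 Further: lysis reports solute entry through the parasite surface anion channel PSAC.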 The settings on record: P. falciparum Indochina infected erythrocytes, higher = more signal, called active from +8 up or from −8 down.
A short description of assay [5]: changes in parasitized red cell lysis, either direction – P. falciparum Indochina, OD700, 3 h, PSAC antagonist project, primary screen (AID 1156). The note with it: P. falciparum-infected erythrocytes, osmotic lysis, higher = more signal, called active from +8 up or from −8 down.
Assay [6] is described as follows: plasmodial surface anion channel blockers, osmotic lysis – cell-based, P. falciparum Indochina, OD700, 18 h, primary screen (AID 1157). The note with it: P. falciparum Indochina infected erythrocytes, osmotic lysis OD700, 18 h; higher = more signal, called active from +8 up or from −8 down.
Assay [7] can be described thus: S6 kinase pathway phospho-S6 level changes – cell-based, A549, cytoblot, luminescence, serum-stimulated, primary screen (AID 1158).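 Further: serum-stimulated A549 lung adenocarcinoma cells; signal is phosphorylated S6 detected by cytoblot immunostaining with HRP secondary.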 The note with it: 5 h, higher = more signal.
In assay [8] the target is NADPH oxidase 2 (Homo sapiens) (UniProt P04839). The experiment in a line: compounds shifting NOX2 Amplex Red fluorescence – cell-based, HEK293-NOX2, PMA-stimulated, NOX inhibitor project, primary screen (AID 1159). Further: test concentration not given here. The settings on record: 45 min, higher = more signal, called active from +8 up or from −8 down.
Chain of NADPH oxidase 2 (Homo sapiens) (P04839 whole entry, looked up): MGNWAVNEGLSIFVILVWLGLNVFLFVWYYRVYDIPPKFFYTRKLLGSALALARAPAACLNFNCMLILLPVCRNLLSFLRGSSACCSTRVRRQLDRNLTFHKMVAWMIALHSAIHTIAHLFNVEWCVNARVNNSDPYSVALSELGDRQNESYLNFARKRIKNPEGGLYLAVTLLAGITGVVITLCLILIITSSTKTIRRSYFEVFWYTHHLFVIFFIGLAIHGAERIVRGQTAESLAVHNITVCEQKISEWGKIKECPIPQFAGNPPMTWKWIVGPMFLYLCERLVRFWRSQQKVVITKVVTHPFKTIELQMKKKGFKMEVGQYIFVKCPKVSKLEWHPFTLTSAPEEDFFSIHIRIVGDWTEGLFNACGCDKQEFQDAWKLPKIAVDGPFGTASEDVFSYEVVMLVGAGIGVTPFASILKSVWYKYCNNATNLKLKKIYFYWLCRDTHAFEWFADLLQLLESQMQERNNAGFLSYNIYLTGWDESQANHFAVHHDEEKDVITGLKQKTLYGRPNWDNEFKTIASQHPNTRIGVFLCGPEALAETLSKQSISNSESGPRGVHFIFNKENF
The target in assay [9] is NADPH oxidase 4 (Homo sapiens) (UniProt Q9NPH5). The experiment in a line: compounds shifting NOX4 Amplex Red fluorescence – cell-based, HEK293-NOX4, tetracycline-induced, NOX inhibitor project, primary screen (AID 1160). The settings on record: HEK293-NOX4, Amplex Red H2O2 fluorescence, 45 min; higher = more signal, called active from +8 up or from −8 down.
Chain of NADPH oxidase 4 (Homo sapiens) (Q9NPH5 whole entry, looked up): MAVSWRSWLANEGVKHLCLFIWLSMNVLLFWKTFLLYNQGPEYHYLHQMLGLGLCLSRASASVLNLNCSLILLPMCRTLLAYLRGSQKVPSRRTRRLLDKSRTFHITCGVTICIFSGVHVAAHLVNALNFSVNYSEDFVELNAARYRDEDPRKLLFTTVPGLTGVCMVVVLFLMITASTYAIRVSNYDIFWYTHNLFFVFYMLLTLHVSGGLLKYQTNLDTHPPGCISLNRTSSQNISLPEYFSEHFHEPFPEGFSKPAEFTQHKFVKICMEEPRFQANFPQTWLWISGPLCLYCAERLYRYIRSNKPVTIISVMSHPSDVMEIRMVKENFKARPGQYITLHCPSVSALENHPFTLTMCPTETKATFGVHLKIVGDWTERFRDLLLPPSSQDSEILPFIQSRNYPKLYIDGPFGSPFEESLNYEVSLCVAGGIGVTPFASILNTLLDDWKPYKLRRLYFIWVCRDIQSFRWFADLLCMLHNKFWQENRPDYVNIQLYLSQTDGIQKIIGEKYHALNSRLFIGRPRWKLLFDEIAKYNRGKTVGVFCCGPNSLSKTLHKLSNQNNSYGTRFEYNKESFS
For assay [10], the target named is NADPH oxidase 5 (Homo sapiens) (UniProt Q96PH1). The experiment in a line: compounds shifting NOX5 Amplex Red fluorescence – cell-based, HEK293-NOX5, NOX inhibitor project, primary screen (AID 1161). The settings on record: HEK293-NOX5, ionomycin, 45 min, higher = more signal.
Chain of NADPH oxidase 5 (Homo sapiens) (Q96PH1 whole entry, looked up): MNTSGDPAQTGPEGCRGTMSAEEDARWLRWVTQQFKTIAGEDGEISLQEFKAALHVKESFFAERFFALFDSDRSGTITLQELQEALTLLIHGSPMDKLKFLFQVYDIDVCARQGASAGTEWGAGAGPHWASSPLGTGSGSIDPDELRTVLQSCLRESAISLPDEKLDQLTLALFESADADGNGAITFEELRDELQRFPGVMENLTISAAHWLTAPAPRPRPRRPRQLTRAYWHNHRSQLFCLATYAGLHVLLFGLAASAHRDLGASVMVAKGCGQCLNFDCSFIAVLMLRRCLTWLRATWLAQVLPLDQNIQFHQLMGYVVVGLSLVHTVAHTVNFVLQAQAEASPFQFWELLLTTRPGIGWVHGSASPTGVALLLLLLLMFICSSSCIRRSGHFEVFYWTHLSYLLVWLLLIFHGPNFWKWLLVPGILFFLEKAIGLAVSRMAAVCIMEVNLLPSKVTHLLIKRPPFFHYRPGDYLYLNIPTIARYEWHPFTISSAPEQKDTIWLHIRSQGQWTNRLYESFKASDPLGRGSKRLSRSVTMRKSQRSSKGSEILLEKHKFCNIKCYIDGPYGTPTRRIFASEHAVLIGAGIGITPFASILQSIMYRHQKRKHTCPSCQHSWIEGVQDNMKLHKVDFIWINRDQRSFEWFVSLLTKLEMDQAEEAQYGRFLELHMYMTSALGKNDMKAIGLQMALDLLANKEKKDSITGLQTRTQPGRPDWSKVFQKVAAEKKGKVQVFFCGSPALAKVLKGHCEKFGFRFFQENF

As to `C=C(COC)C(=O)CC[C@H](OC(C)=O)c1cccc(OCCO)c1`, the z-score is 0.527 (inactive) in assay [1]; 4.14 (inactive) in assay [3]; -1.22 (inactive) in [4]; 1.88 (inactive) in assay [5]; -1.48 (inactive) in assay [6]; 2.19 in assay [7]. In addition, the z-score was -1.66 (inactive) in [8], -0.724 (inactive) in assay [9] and -1.46 in assay [10]. The same compound gave a composite z-score in assay [2] of -0.393.

As for `Cc1ccc(S[C@]2(C(=O)NCc3ccccc3)CC(=O)N(Cc3ccccc3Cl)[C@@H]2c2ccc(CO)cc2I)cc1`, the z-score was 0.196 (inactive) in [1]; 3.44 (inactive) in assay [3]; 0.68 (inactive) in assay [4]; 1.9 (inactive) in assay [5]; 0.255 (inactive) in assay [6]; 0.379 in assay [7]. Further, the z-score was 2.76 (inactive) in assay [8], -0.824 (inactive) in assay [9] and 0.774 in assay [10]. The compound also gave a composite z-score in assay [2] of 0.0903.

For the compound `CCCCC(O)C1C=CC2C(=O)N(C3CCCCC3)C(=O)C2N1Nc1ccc(OC)cc1` (stereo not given), the z-score in assay [1] is -0.436 (inactive); in assay [3], 3 (inactive); in assay [4], 1.24 (inactive); in [5] it was 0.517 (inactive); in [6], 0.684 (inactive); in assay [7] it was -0.62. In addition, the results for the z-score in assay [8], in assay [9] and in assay [10] were -0.937 (inactive), -2.06 (inactive) and -1.43, respectively. The same compound displayed a composite z-score in [2] of 0.366.

As for `O=C1O[C@H](c2ccccc2)[C@H](c2ccccc2)N2[C@H]1[C@@H](C(=O)O)[C@]1(C(=O)Nc3ccc(C#CC4(O)CCCCCC4)cc31)[C@H]2c1ccc(OCCO)cc1`, the z-score in assay [1] was -1.21 (inactive); in assay [3] it was 1.14 (inactive); in [4], -0.795 (inactive); in assay [5], -9.96 (active); in assay [6] it was -0.71 (inactive); in [7] it was -0.424. Moreover, the figures for the z-score in assay [8], in assay [9] and in assay [10] were 2.71 (inactive), -0.335 (inactive) and 1.25, respectively. Further, the composite z-score in assay [2] was -0.031.

Regarding `CC(C)N1C(=O)[C@@]2(c3ccc([N+](=O)[O-])cc3)CC(=O)N(CC34CC5CC(CC(C5)C3)C4)[C@@H]2c2ccc(CO)cc21`, the z-score was 0.0258 (inactive) in assay [1]; 0.297 (inactive) in [3]; 0.328 (inactive) in assay [4]; 0.0625 (inactive) in [5]; 0.131 (inactive) in assay [6]; -0.561 in [7]. The values for the z-score in assay [8], in assay [9] and in [10] were 0.306 (inactive), -0.0646 (inactive) and 0.607, respectively. In addition, the composite z-score in [2] was 1.04.

In the case of `CCCCC=C[C@@H](NC(=O)c1cccs1)c1ccccc1`, the z-score in [1] is -1.05 (inactive); in [3], 4.38 (inactive); in [4], 0.669 (inactive); in assay [5] it was 0.66 (inactive); in assay [6], 1.38 (inactive); in assay [7], 0.221. Further, the z-score in [8] was -0.99 (inactive); in [9] it was -0.568 (inactive); in assay [10] it was 1.18. Besides, the composite z-score in [2] is 0.762.

With `O=C(CCN1CCOCC1)c1cccc(O)c1`, the z-score in assay [1] was -0.202 (inactive); in [3] it was 0.205 (inactive); in [4], -1.48 (inactive); in assay [5], -0.582 (inactive); in assay [6], -1.68 (inactive); in assay [7] it was 0.4. Further, the z-score in [8] was -2.74 (inactive); in assay [9] it was -0.206 (inactive); in assay [10], 1.72. For the same compound, the composite z-score in assay [2] worked out at 0.154.

On to `O=C1OCC=C[C@H]2OC34C=CCN(c5ccc6ccccc6c5)C(=O)[C@H]3N(CCCO)C(=O)[C@@H]4[C@@H]12` (stereo not given in full), for which the z-score was 0.392 (inactive) in [1]; 0.638 (inactive) in assay [3]; -0.0892 (inactive) in assay [4]; 0.572 (inactive) in [5]; -1.56 (inactive) in assay [6]; 1.28 in assay [7]. For the same compound, the z-score was 1.09 (inactive) in [8], -0.0483 (inactive) in assay [9] and 0.904 in assay [10]. In assay [2], this compound registered a composite z-score of 0.251.

Turning to `CC(C)(C)OC(=O)CC[C@]1(C(=O)N2CCCCC2)N=C(c2ccc(OCCCO)cc2)O[C@H]1c1ccccc1N=[N+]=[N-]`, the z-score was 1.66 (inactive) in assay [1]; 32.1 (active) in assay [3]; 28.8 (active) in [4]; 2.17 (inactive) in assay [5]; 7.7 (inactive) in assay [6]; -0.167 in assay [7]. In addition, the z-score is -3.53 (inactive) in assay [8], 0.976 (inactive) in [9] and -1.46 in [10]. In assay [2], this compound returned a composite z-score of 0.19.

Take `CC1=C2[C@@H](CCc3ccccc3)OB(O)C[C@@H]2n2c(=O)n(-c3ccccc3)c(=O)n2C1`: the z-score was -0.616 (inactive) in assay [1]; 1.57 (inactive) in [3]; 0.323 (inactive) in assay [4]; -0.318 (inactive) in assay [5]; -0.31 (inactive) in [6]; 0.417 in [7]. The z-score was -0.416 (inactive) in [8], -1.61 (inactive) in [9] and -0.939 in assay [10]. The compound further returned a composite z-score in [2] of -0.347.

For the compound `COc1ccc(CCN2C(=O)[C@@]3(Cc4ccccc42)c2ccccc2C(=O)N(Cc2ccccc2Cl)[C@H]3c2ccc(CO)cc2)cc1`, the z-score in assay [1] was 0.641 (inactive); in assay [3], 2.59 (inactive); in [4], 0.346 (inactive); in assay [5], 0.679 (inactive); in assay [6], 0.425 (inactive); in assay [7], 0.306. Moreover, the z-score is 1.3 (inactive) in assay [8], -1.49 (inactive) in assay [9] and 1.28 in assay [10]. Besides, in assay [2], the composite z-score is 0.0844.
